In PubChem BioAssay AID1745849 (National Center for Advancing Translational Sciences (NCATS), 2022):
Out of some 2,100 compounds screened, about 320 (15%) were called active. Roughly 52% stayed inconclusive and do not appear here. Calls come from the whole dose curve; as a rule, active = well fitted cell-killing curve with a large enough effect; inconclusive = small, poorly fitted or top-dose-only effect, or effect the other way; inactive = flat fitted curve, though single readings scatter. The list shows a part of the results. A call without a number means that no potency is given here.

Assay: Viability Counterscreen for CMV-Luciferase Assay of Inhibitors of ATXN expression; note: nearly all actives have a fitted effect of over 55% in size
Conditions: HEK-293 CMV-luciferase cells viability, protease fluorescence, 24 h
Procedure, shortened: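 Dosing on CMV-luciferase HEK-293 cells for 24 hr, 37 °C. Luminescence read with SteadyGlo; cytotoxicity measured first as Gly-Phe-AFC protease fluorescence, 25 uM final substrate, 30 min.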
Potency is the fitted concentration of half-maximal effect.

Row | SMILES | Potency
1 | C/C(=N\NC(=O)c1cccc2ccccc12)c1ccccn1 | 1.41 µM (active)
2 | C=CCn1cnc2c(c1=O)c1nc3ccccc3nc1n2/N=C/c1cc(OC)c(OC)c(OC)c1 | 11.2 µM (active)
3 | Cc1ccccc1SCC(=O)N1CCN(c2ccc(C(F)(F)F)cn2)CC1 | inactive
4 | COc1ccc(CCCNC(=O)C2Cc3c(-c4cccc(NC(C)=O)c4)ccnc3O2)cc1 (stereo not given) | inactive
5 | CCCCNCCCOc1cccc(Cl)c1Cl | inactive
6 | CC(C)(C)c1ccc(Oc2ccc(N)cc2)cc1 | inactive
7 | CCN1CCN(c2cc(C(C)C)nc3c(-c4ccccc4)c(C)nn23)CC1 | inactive
8 | C/C(=N\NC(=O)c1cc(-c2cccnc2)nc2ccccc12)c1ccc(O)cc1O | inactive
9 | COc1ccc(/C=C2\SC(=S)N(CCCC(=O)NNC(=O)c3ccccc3O)C2=O)cc1 | 20 µM (active)
10 | COc1cc(C(=O)OC(C)C(=O)N2CCc3ccccc3C2)ccc1OCC(=O)N1CCOCC1 (stereo not given) | inactive
11 | CN1C/C(=C/c2cccnc2)C(=O)/C(=C/c2cccnc2)C1 | inactive
12 | Cn1c(=O)c2c(nc(SCCN3CCOCC3)n2Cc2cccc3ccccc23)n(C)c1=O | inactive
13 | Nc1ncn([C@@H]2O[C@H](CO)[C@@H](O)[C@H]2O)c(=O)n1 | 6.31 µM (active)
14 | CS(=O)(=O)Nc1ccccc1C(=O)Nc1cc(Cl)cc(Cl)c1 | inactive
15 | COc1ccc(OCc2cccc(C(=O)Nn3cc([N+](=O)[O-])cn3)c2)cc1 | inactive
16 | Cc1sc2nc(CN3CCCC3)nc(N3CCC(C(N)=O)CC3)c2c1C | inactive
17 | CNc1nc2c(N)ncnc2n1[C@H]1O[C@@H](CO)[C@H](O)[C@@H]1O | inactive
18 | O=C(Nc1ccc(N2CCN(C(=O)c3ccco3)CC2)c(Cl)c1)c1c(F)c(F)c(F)c(F)c1F | inactive
19 | O=C(N/N=C/c1cc([N+](=O)[O-])ccc1O)c1cc(-c2ccccc2)nc2ccccc12 | 2.51 µM (active)
20 | COc1cc(Nc2ncc3c(n2)CCN(C(=O)Nc2ccc(C(C)C)cc2)C3)cc(OC)c1OC | inactive

Row | SMILES | Potency
21 | CS(=O)(=O)Nc1cccc(NC(=O)c2cccc3c(-c4cccc(C(N)=O)c4)coc23)c1 | 17.8 µM (active)
22 | Cc1cc(N2CCN(C)CC2)ccc1NC(=O)c1ccc(-c2ccc(Cl)cc2)o1 | inactive
23 | CCn1c2ccccc2c2cc(/C=C(/C#N)C(N)=S)ccc21 | inactive
24 | Cc1cc(C)n(-c2ccc(C(=O)N3CCN(S(=O)(=O)c4cccc(Br)c4)CC3)cc2)n1 | inactive
25 | O=C(N/N=C\c1cc(Br)ccc1O)c1ccc(S(=O)(=O)N2CCCCC2)cc1 | inactive
26 | COc1cccc(CC(=O)Nc2nc(-c3ccc(OC)c(OC)c3)cs2)c1 | 28.2 µM (active)
27 | OCCN1CCN(C2CCC(c3ccc(F)cc3)c3ccc(F)cc32)CC1 (stereo not given) | inactive
28 | COC(=O)c1sc(NC(=O)c2ccc(OC)cc2OC)nc1C | inactive
29 | Cc1ccc2c(c1)-c1c(cnn1CC(=O)N1CCCN(Cc3ccccc3F)C1)CO2 | inactive
30 | O=S(=O)([N-]c1nc2ccccc2nc1-[n+]1ccc(Cc2ccccc2)cc1)c1ccc(Br)s1 | 3.55 µM (active)
31 | Cc1csc2c(N3CCN(C(=O)Nc4ccc(Cl)c(Cl)c4)CC3)ncnc12 | inactive
32 | CCc1ccc(N(CC)C(=O)c2ccc3c(Cl)c4c(nc3c2)CCC4)cc1 | inactive
33 | O=C(Nc1cnn(C23CC4CC(CC(C4)C2)C3)c1)c1cnn2c(C(F)(F)F)cc(-c3ccco3)nc12 | 12.6 µM (active)
34 | C/[N+]([O-])=C\c1cccc(OCCN2CCN(c3ncc(C(F)(F)F)cc3Cl)CC2)c1 | inactive
35 | NC(=O)c1c(NC(=O)c2ccc(S(=O)(=O)N3CCOCC3)cc2)sc2c1CCCCC2 | inactive
36 | Cn1c(SCC(=O)Nc2cc(Cl)cc(Cl)c2)nnc1-c1ccc2nonc2c1 | inactive
37 | CCCOc1ccc(C(=O)NC(=S)NNC(=O)c2c(-c3ccccc3)noc2C)cc1 | inactive
38 | CC1(C(=O)NC2CCN(Cc3ccccc3)CC2)CCN1Cc1ccc2ccccc2c1 (stereo not given) | inactive
39 | C/C(=N\Nc1cc(N2CCOCC2)nc(C)n1)c1cccc([N+](=O)[O-])c1 | inactive
40 | CCC(=O)NC(c1ccc(C)cc1)c1cc([N+](=O)[O-])c2cccnc2c1O (stereo not given) | 15.8 µM (active)

Row | SMILES | Potency
41 | COc1cccc(-c2cc3nc(-c4ccccc4)cc(N4CCN(C(=O)c5ccoc5)CC4)n3n2)c1 | inactive
42 | O=C(N/N=C/c1cc(Cl)ccc1O)c1cccnc1 | inactive
43 | N#C/C(=C\C=C\c1ccccc1[N+](=O)[O-])C(=O)NCc1ccccc1 | 3.16 µM (active)
44 | Cc1ccc(Cc2cnc(NC(=O)/C(C#N)=C/c3ccc(-c4cccc([N+](=O)[O-])c4)o3)s2)cc1 | 20 µM (active)
45 | CCN(CC)C(=O)c1cccc(-c2csc(C(C)(O)c3cccc(F)c3)n2)c1 (stereo not given) | inactive
46 | NNc1ncnc2scc(-c3ccc(Cl)cc3)c12 | inactive
47 | Cc1onc(-c2ccccc2)c1C(=O)N/N=C/c1c[nH]c2ccccc12 | inactive
48 | CCN1CCN(c2ccc(Cl)cc2NC(=O)c2ccc(-n3nc(C)cc3C)cc2)CC1 | inactive
49 | CCN1C(=O)C(CC(=O)Nc2ccc(OC)cc2)N(CCc2ccc(F)cc2)C1=S (stereo not given) | inactive
50 | CSc1sc(-c2nnc(SCC(=O)Nc3ccc(Cl)cc3)n2C)c2c1C=CCC2 | inactive
51 | c1ccc(CNc2nc(-c3ccccn3)nc3ccccc23)cc1 | 7.94 µM (active)
52 | CCCCC(=O)OCC(=O)C1(O)Cc2c(O)c3c(c(O)c2C(OC2CC(NC(=O)C(F)(F)F)C(O)C(C)O2)C1)C(=O)c1c(OC)cccc1C3=O (stereo not given) | 8.91 µM (active)
53 | CC1(C)Cc2c(c(-c3ccco3)nc3sc4c(NCCN5CCOCC5)ncnc4c23)CO1 | inactive
54 | Cc1nn(-c2ccccc2)c2nc(-c3cccs3)cc(C(=O)NN)c12 | inactive
55 | O=[N+]([O-])c1cc(Cl)c(O)c2ncccc12 | 11.2 µM (active)
56 | O=C(NNC(=O)c1cnccn1)c1ccc(Cl)c(Cl)c1 | 22.4 µM (active)
57 | COc1cccc(/C=N/NC(=O)c2ccc(-c3ccccc3)cc2)c1O | inactive
58 | C/C(=N\NC(=O)c1ccc(CN2CCc3ccccc3C2)cc1)c1ccccc1O | inactive
59 | N#CCc1nc2ccccc2c(=O)[nH]1 | inactive
60 | Cc1onc(-c2c(F)cccc2Cl)c1C(=O)Nc1nnc(C(F)(F)F)s1 | inactive
